These entries were drawn from the full list.
aSyn 5UTR act: Activators working through SNCA 5'UTR binding (MLPCN) | activity score, % (tested at 7.5 µM), hits read low | alpha-synuclein 5'UTR reporter, activators screen | 300,000 tested, 7.1% active | AID 1814; in the data active = activity score below about -60%
An asterisk follows results filed as active.

SMILES | aSyn 5UTR act
S=C(c1ccc(-c2ccc(Br)cc2)o1)N1CCOCC1 | -178*
Clc1ccc(-c2n[nH]c3c2CCCC3)cc1 | -70*
CCOC(=O)c1sc(Nc2nc3c(F)cccc3s2)cc1C | -280*
Cc1ccccc1Cn1ccc(-c2ccc3c(c2)OCO3)n1 | -130*
CCOC(=O)N1CCN(S(=O)(=O)c2ccc(C(=O)NNc3nc4ccc(Cl)cc4s3)cc2)CC1 | 67
COc1ccc(-c2noc(CCCC(=O)NC3CCCC3)n2)cc1 | 62
COc1ccc(-c2csc(N)n2)cc1 | -101*
Cc1cc(OCc2ccc(C(=O)n3cccn3)o2)ccc1Cl | -62*
O=C(N/N=C/c1cn(-c2ccccc2)nc1-c1ccc2c(c1)OCCO2)c1ccncc1 | -99*
COc1cc2sc(NC(=O)c3ccco3)nc2cc1Cl | -189*
COC(=O)c1cc2c(s1)-c1ccc(OC)cc1CC2 | -212*
COc1ccc(NC(=O)C(=S)NC2CCCCC2)cc1 | -125*
COc1ccc(C(=O)N=c2sccn2C)cc1 | -114*
Nc1ccccc1-c1nnc(-c2ccccc2N)n1N | -113*
CC(C)n1c(CN(C)Cc2ccccc2)nc2c1c(=O)n(C)c(=O)n2C | 64
Cc1ccc(-c2csc(NC(=O)/C=C/c3ccco3)c2C(=O)O)cc1 | -79*
Clc1ccc(-n2ncc3c(NCc4ccco4)ncnc32)cc1 | -227*
O=C(Nc1ccc(Cl)c(Cl)c1)Nc1ccon1 | -69*
CN(C)c1ccc(N=Cc2nc(-c3ccccc3)oc2OC(=O)c2cccc(Br)c2)cc1 | -166*
Cn1c(SCc2ccccc2)nnc1-c1ccco1 | -120*
c1ccc(CSc2nc3ccccc3[nH]2)cc1 | -116*
Cc1ccnc(NC(=O)c2cnc(Cl)c(Cl)c2)c1 | -62*
COc1ccc(NC(=O)CSc2nnc(-c3cccc(O)c3)o2)cc1 | -110*
CCOC(=O)Cc1csc(NC(=O)/C=C\c2ccccc2Cl)n1 | -194*
Cn1c2ccccc2c2cc(C(=O)N3CCN(CCO)CC3)sc21 | -86*
SMILES | aSyn 5UTR act
Cc1ccccc1NC(=O)Nc1ccccn1 | -111*
O=C(CCc1ccccc1)Nc1ccccc1F | -135*
CC(=O)c1ccc(N(C(=O)Cc2c[nH]c3ccccc23)C(C(=O)NC2CCCCC2)c2cccs2)cc1 (centres undefined) | -84*
Clc1ccc(-n2ncc3c(NCCCn4ccnc4)ncnc32)cc1 | -111*
COc1ccc(C2=NOC(CN3C(=O)c4ccccc4S3(=O)=O)C2)cc1 (centres undefined) | -175*
Cc1ccc2nc(SCc3nc4ccccc4c(=O)[nH]3)[nH]c2c1 | -140*
O=C1CN(C(=O)c2cccc(Br)c2)c2ccccc2N1 | -85*
N/C(=N\OC(=O)/C=C/c1ccccc1)c1cccnc1 | -159*
COc1ccc(NC(=O)Nc2nnc(-c3cccs3)s2)cc1 | -113*
CCOC(=O)CCn1nc(-c2ccc(Cl)cc2)cc1N | -129*
COc1ccc2c(c1)CC/C2=N\NC(=O)c1ccccc1 | -111*
O=C(Nc1ccc(Br)cc1)c1cc2ccccn2n1 | -117*
C=CCn1c(=O)c(C(=O)Nc2ccccc2S(N)(=O)=O)c(O)c2ccccc21 | -156*
CC(Cc1cccs1)NC(=O)Nc1ccc(Cl)c(Cl)c1 (centres undefined) | -90*
C=CCN1N=C(/C=C/c2ccc(C)cc2)CCC1=O | -89*
c1ccc(-c2csc(N3CCCCCC3)n2)cc1 | -139*
O=C(Nc1nc(-c2ccc(-c3ccccc3)cc2)cs1)C1CCCO1 (centres undefined) | -65*
CCSc1nsc(NC(=O)Nc2ccccc2F)n1 | -183*
CC(=O)Nc1cc(C)c2nc(NC(C)=O)sc2c1 | -90*
CCCOc1ccc(N2C(=O)CC(SCCN)C2=O)cc1 (centres undefined) | -71*
Cc1ccc(C(=O)c2cc3ccccc3o2)cc1C | -68*
O=C(Nc1cccc(-c2ccc(N3CCOCC3)nn2)c1)c1ccc(Cl)cc1 | -86*
COc1ccccc1C(=O)Nc1ccc2c3c(cccc13)CC2 | -118*
N#Cc1ccccc1N/C=C/C(=O)c1ccc(Cl)cc1 | -169*
CC(=O)N(C)c1nc(-c2ccc(Cl)cc2)cs1 | -116*
SMILES | aSyn 5UTR act
Cn1ccnc1SCC(=O)Nc1nc2ccccc2s1 | -125*
CCc1ccc(-c2cn(C3CCCCC3)c(=S)[nH]2)cc1 | -127*
COc1ccc(-c2cc(-c3c(O)c(OC)c4occc4c3OC)[nH]n2)cc1OC | -71*
CCOc1cc(/C=N\NC(N)=O)cc(Br)c1OC(C)C | 62
CC(=O)N/N=C/c1ccccc1OCCOc1cccc(C)c1 | -76*
O=C(CCc1ccncc1)NC1CCCc2c1cnn2-c1cc(F)cc(F)c1 (centres undefined) | 79
CC(C)(C)C(=O)Nc1nc2ccc(S(C)(=O)=O)cc2s1 | -112*
O=C(NCC(=O)N1CCCCCC1)c1ccc(Cl)cc1 | -65*
Brc1ccc(-c2cnc(-c3cccs3)o2)cc1 | -171*
CC(C)Oc1ccccc1C1Nc2ccccc2C(=O)N1c1ccc2c(c1)OCCO2 (centres undefined) | 68
CN1CCN(c2ccc(NC(=O)c3ccc(Cl)cc3Cl)cc2)CC1 | -136*
COc1cccc(CNc2cccc3cccnc23)c1O | -88*
COc1ccc(-c2cccc(C(=O)Nc3cccc(C(=O)O)c3)c2)cc1 | -149*
Cc1ccccc1-c1nnc(-c2ccc(Cl)cc2)o1 | -234*
Cc1cccc(OCCn2c(=O)n(C)c3ccccc32)c1 | -162*

Bioassay records from PubChem BioAssay.
